Laboratory results reported in PubChem BioAssay AID485341 (National Center for Advancing Translational Sciences (NCATS), 2010).
Hit rate of the full screen: of about 330,000 compounds, about 1,700 (0.52%) were called active. This is one part of a sample in which actives are shown more often than they occur. Unmarked numbers belong to inactive results. Calls follow the shape of the dose curve; as a rule, active = well fitted inhibition curve with a large enough effect; inconclusive = small, poorly fitted or top-dose-only effect; inactive = no such curve, though single readings can be large or run the other way.

molecular target: Beta-lactamase (Escherichia coli (strain K12)) (UniProt P00811); experiment: qHTS Inhibitors of AmpC Beta-Lactamase (assay without detergent); conditions: AmpC nitrocefin hydrolysis, absorbance 480 nm, 0.0001% Triton; series mostly up to 57.1 µM; activity change, negative = inhibition: at the top concentration; also: nearly all actives have a fitted effect of over 20% in size
Sequence (P00811 whole entry, looked up): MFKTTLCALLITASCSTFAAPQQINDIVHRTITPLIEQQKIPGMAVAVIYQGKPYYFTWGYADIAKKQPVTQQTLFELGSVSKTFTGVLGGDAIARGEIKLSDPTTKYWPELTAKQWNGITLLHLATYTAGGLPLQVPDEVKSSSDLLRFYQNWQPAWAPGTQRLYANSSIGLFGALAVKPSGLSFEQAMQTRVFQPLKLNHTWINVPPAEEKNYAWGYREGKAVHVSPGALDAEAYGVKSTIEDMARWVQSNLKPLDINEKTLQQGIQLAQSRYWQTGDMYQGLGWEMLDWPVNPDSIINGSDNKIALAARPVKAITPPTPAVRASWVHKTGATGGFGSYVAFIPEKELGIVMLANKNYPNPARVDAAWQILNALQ
Method in brief: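 20 mM phosphate pH 7.0 + 0.01% (detergent screen) or 0.0001% Triton X-100; 5.3 nM AmpC reagent; cpd preinc 15 min RT; nitrocefin (800 uM stock) to start; A480 q20 s × 4 min; Activity was normalised to no-enzyme and no-compound control wells.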
Potency is read from the fitted curve at half-maximal effect.

Structure (SMILES) | activity change, negative = inhibition [%] | Potency
Cc1ccc(C)c(NC(=O)CSc2nnc(Cc3cccn3C)n2-c2ccc(F)cc2)c1 | 80.5 | 
O=C(Cn1cc2c(n1)CCCCC2)NCCN1CCOCC1 | -5.23 | 
COc1ccc(NC(=O)c2ccc(C#CC(C)(C)O)cc2)cc1 | 4.78 | 
O=C(Nc1ccc(S(=O)(=O)N2CCc3ccccc3C2)cc1)c1ccccc1 | -26.2 | 
Oc1c(CN2CCCC2)cc(COCc2ccccc2)c2cccnc12 |  | inactive
Cc1cc(=O)oc(C)c1C(=O)Nc1cnc2ccccc2c1 | -8.5 | 
Cc1nc(N2CCCC2C(=O)O)c2oc3ccccc3c2n1 (stereo not given) | -11.1 | 
CC(NC(=O)COC(=O)c1cc(=O)[nH]c2ccccc12)c1ccccc1 (stereo not given) | -10.1 | 
Cc1ccc(C(=O)NNc2ncnc3ccccc23)cc1 | -20.7 | 
CCN1CCN(Cc2nc3c(c(=O)n(C)c(=O)n3C)n2CC(=O)c2ccccc2)CC1 |  | 1.58 µM (active)
COc1ccc(C2CC(c3ccc(C)cc3)Nc3ncnn32)cc1 (stereo not given) | 43.2 | 
Cc1c(Cl)cccc1NC(=O)CC1SC(=NCC2CCCO2)NC1=O (stereo not given) | -26.1 | 
Cc1cc(C(=O)N/N=C/c2ccc(O)c([N+](=O)[O-])c2)c(C)n1-c1ccc(F)cc1 |  | 17.8 µM (active)
Cc1cccc(C)c1NC(=O)CS(=O)CC(=O)N1CCN(c2ccccc2)CC1 (stereo not given) | 8.61 | 
Cc1c(Cl)cnc(NC(=O)COC(=O)c2ccc(S(=O)(=O)NCc3ccco3)cc2)c1Cl | -40.8 | 
COc1ccc(-n2c(SCC(=O)NCc3ccco3)nnc2-c2c[nH]c3ccccc23)cc1 |  | 3.55 µM (active)
CC(=O)Nc1ccc(S(=O)(=O)Nc2ccc(-c3ccc4nnc(C)n4n3)cc2)cc1 | 17.8 | 
CCCOC(=O)c1[nH]c2c(c1C)C(=O)CC(c1cccs1)C2 (stereo not given) | -27.4 | 
COc1ccc(NC(=O)c2sccc2SCC#N)cc1 |  | 4.47 µM (active)
C=CC1=C(C(=O)O)N2C(=O)[C@@H](NC(=O)/C(=N\OCC(=O)O)c3csc(N)n3)[C@H]2SC1 |  | 2 µM (active)
Cc1cc(=O)[nH]c(SCc2cc(Cl)ccc2OC(F)F)n1 | -25.2 | 
CC(=O)Nc1ccc(S(=O)(=O)Nc2nc(-c3ccc(C(C)(C)C)cc3)cs2)cc1 |  | 35.5 µM (active)
O=C(NCc1ccccc1Cl)C(=O)NCC1CCCN1S(=O)(=O)c1cccs1 (stereo not given) | 68 | 
N#C/C(=C(/O)COC(=O)COc1ccc(Cl)cc1)c1nc2ccccc2[nH]1 |  | 11.2 µM (active)
O=C1CSC(=S)N1/N=C/c1ccc(O)c([N+](=O)[O-])c1 | -44.4 | 

Structure (SMILES) | activity change, negative = inhibition [%] | Potency
C[C@H](NC(=O)c1ccccc1)C(=O)OCC(=O)c1c[nH]c2ccccc12 | -13.4 | 
CCCn1nc2cc(C(=O)NCc3ccccc3)ccc2c1OCC | 21.7 | 
COC(=O)c1ccc(CSc2nnc(NC(C)C)s2)cc1 | -22.8 | 
c1csc(-c2nnc(COc3ccc4c(c3)OCO4)o2)c1 | -26.4 | 
Cn1cccc1Cc1nnc(SCC(=O)NCc2ccc3c(c2)OCO3)n1CCc1ccccc1 | 66.4 | 
CCOC1CS(=O)(=O)CC1OCC (stereo not given) | -17.7 | 
CC[C@]12c3[nH]c4ccc(Cl)cc4c3CCN1C(=O)[C@@H](CC(=O)NCCN1CCOCC1)C[C@@H]2C(=O)N1CCN(C(=O)C2CC2)CC1 | 252 | 
Cn1c(O)c(C=Nc2ccc3c(c2)CCC3)c(=O)n(C)c1=O | -16.7 | 
Cc1ccc(N=Cc2c(O)cc(C)oc2=O)c(C)c1 | -18.8 | 
COC(=O)C1=C(Nc2ccc(OC)cc2)C=C(C)C(C(=O)OC)C1c1ccc(C)cc1 (stereo not given) | 7.69 | 
CC1(C)C2CC=C(/C=N/NC(=O)C3CC3)C1C2 (stereo not given) | -16.2 | 
COc1ccccc1CNC(=O)C1CCCN(S(=O)(=O)c2cccc3cccnc23)C1 (stereo not given) |  | 22.4 µM (active)
CCOCCCNC(=O)c1ccc(CS(=O)(=O)c2cccc(C(F)(F)F)c2)o1 | 16.8 | 
COC(=O)CSc1snnc1-c1ccc(Cl)c(Cl)c1 | -0.324 | 
O=[N+]([O-])c1ccc(N2CCN(S(=O)(=O)c3ccccc3)CC2)cc1N1CCc2ccccc2C1 | -9.35 | 
CCCCN(C(=O)C1CCC1)c1c(N)n(Cc2ccccc2)c(=O)[nH]c1=O | -7.77 | 
Cc1ccc(NC(=O)c2cccc(S(=O)(=O)N3CCCc4ccccc43)c2)nc1 | -11.9 | 
CC(C)CC1(C)NC(=O)N(CC(=O)Nc2ccc3c(c2)OCCO3)C1=O (stereo not given) | -18.8 | 
CC(=O)Nc1ccc(NC(=O)CSc2nnc(COc3ccccc3C)n2CC2CCCO2)cc1 (stereo not given) | 12.5 | 
COc1ccccc1C(=O)NCC(=O)OCC(=O)Nc1nnc(-c2ccccc2)o1 | -23.1 | 
Cc1ccc(NS(=O)(=O)c2ccc(C(C)(C)C)cc2)cn1 | -22.9 | 
CC1(C)C2CC=C(/C=N/NC(=O)c3ccc(Cl)cc3)C1C2 (stereo not given) |  | 11.2 µM (active)
Cc1ccc(C(=O)Oc2coc(CSc3nnc(NC(=O)c4cccs4)s3)cc2=O)cc1C |  | 7.08 µM (active)
CN1C(=O)C(CC(N)=O)N(NC(=O)c2ccc(Cl)cc2)C1=S (stereo not given) | -8.33 | 
CC(C)C(=O)N1CC(=O)Nc2ccc(F)cc2C1c1ccc(F)cc1 (stereo not given) | -1.13 | 
